Assay in all cases: DAPPL (digital affinity profiling via proximity ligation, sequencing); 10 mM Tris-HCl pH 7.5, 50 mM NaCl, 1 mM DTT, 4% glycerol, room temperature, 30 min; GST-TFs on glutathione beads, 16-mer random dsDNA library, 0.1% formaldehyde crosslink after washing; high values mean tight binding
One test concerns the target T1, FEV (Homo sapiens, UniProt Q99581 1-238).
T1 sequence: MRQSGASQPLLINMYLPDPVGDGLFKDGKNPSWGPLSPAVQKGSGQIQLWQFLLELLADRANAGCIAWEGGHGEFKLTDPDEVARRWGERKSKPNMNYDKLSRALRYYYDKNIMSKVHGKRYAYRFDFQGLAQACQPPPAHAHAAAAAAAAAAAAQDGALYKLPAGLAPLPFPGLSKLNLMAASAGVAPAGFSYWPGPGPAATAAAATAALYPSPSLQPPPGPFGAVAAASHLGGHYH
Particulars: protein: recombinant; tags: N-terminal GST; dsDNA, one strand shown. Put shortly: (§1)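 Binding signal is given per hexamer as its read frequency for a factor divided by its frequency in the tag-only sample. GST-fused human transcription factors were expressed in yeast, captured on glutathione beads, barcoded with DNA and pooled with that sample, then incubated with 200 nmole of a 16-mer random double-stranded DNA library in Tris/NaCl/DTT/glycerol buffer for 30 min at room temperature. The pools were then washed, crosslinked, proximity-ligated, amplified by PCR and sequenced on an Illumina NextSeq500.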

A further test addresses ETV5 (Homo sapiens, UniProt P41161 1-510). Conditions: protein: recombinant; tags: N-terminal GST; dsDNA, one strand shown. Put shortly:
as §1

In another test the target is HSF1 (Homo sapiens, UniProt Q00613 1-529). Particulars: protein: recombinant; tags: N-terminal GST; chain copies: 3; dsDNA, one strand shown. Put shortly: as §1
Sequence of HSF1 (Q00613 whole entry): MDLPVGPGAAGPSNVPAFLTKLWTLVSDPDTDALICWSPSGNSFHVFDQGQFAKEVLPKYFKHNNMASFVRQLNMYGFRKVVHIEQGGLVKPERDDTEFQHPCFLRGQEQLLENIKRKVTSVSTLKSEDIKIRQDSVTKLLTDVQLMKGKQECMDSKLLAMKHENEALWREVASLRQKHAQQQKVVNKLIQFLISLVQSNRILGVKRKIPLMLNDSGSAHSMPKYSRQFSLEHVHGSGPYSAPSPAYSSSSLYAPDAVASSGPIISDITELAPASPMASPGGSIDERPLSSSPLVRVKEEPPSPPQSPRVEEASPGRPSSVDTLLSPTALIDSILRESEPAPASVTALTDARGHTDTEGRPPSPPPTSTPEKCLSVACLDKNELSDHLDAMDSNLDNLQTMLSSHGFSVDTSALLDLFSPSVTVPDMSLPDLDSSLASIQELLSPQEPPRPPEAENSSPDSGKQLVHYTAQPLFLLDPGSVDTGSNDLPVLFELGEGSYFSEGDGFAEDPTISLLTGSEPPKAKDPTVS
The target in the next test is T2, SPIC (Homo sapiens, UniProt Q8N5J4 1-248).
T2 sequence: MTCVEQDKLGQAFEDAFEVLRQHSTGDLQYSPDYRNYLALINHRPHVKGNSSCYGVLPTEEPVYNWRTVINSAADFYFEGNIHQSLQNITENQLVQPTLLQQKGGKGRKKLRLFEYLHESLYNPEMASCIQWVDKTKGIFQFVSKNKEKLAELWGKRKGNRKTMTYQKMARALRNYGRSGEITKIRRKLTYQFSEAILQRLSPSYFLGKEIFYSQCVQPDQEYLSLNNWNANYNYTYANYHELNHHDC
Particulars: protein: recombinant; tags: N-terminal GST; dsDNA, one strand shown. Put shortly:
as §1

The target in the next test is ELF4 (Homo sapiens, UniProt Q99607 1-663). Particulars: protein: recombinant; tags: N-terminal GST; dsDNA, one strand shown. Put shortly:
as §1

Another test concerns the target T3, ELK4 (Homo sapiens, UniProt P28324-2 1-405).
T3 sequence: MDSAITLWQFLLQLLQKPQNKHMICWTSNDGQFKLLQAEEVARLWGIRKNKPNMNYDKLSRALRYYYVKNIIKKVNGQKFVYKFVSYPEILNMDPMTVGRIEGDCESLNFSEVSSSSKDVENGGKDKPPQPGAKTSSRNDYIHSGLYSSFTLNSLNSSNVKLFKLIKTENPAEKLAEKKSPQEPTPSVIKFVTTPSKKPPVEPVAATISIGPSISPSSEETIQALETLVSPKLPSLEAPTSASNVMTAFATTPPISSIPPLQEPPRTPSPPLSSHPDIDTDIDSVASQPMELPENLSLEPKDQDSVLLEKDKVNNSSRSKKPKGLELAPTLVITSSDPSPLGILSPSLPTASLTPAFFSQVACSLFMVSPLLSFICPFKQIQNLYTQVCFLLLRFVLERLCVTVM
Conditions: protein: recombinant; tags: N-terminal GST; dsDNA, one strand shown. Put shortly:
as §1

For the next test, the target named is T4, ETV2 (Homo sapiens, UniProt O00321 1-342).
T4 sequence: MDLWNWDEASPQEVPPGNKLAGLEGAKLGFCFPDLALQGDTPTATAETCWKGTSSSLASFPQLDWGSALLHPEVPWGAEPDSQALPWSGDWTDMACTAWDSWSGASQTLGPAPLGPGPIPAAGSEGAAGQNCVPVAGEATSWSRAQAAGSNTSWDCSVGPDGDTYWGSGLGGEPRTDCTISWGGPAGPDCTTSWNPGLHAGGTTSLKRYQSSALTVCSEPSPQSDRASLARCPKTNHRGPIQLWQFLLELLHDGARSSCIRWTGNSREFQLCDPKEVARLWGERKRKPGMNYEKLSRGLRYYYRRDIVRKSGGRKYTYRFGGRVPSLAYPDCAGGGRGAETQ
Conditions: protein: recombinant; tags: N-terminal GST; dsDNA, one strand shown. Put shortly:
as §1

A further test concerns the target T5, ELF3 (Homo sapiens, UniProt P78545 1-371).
T5 sequence: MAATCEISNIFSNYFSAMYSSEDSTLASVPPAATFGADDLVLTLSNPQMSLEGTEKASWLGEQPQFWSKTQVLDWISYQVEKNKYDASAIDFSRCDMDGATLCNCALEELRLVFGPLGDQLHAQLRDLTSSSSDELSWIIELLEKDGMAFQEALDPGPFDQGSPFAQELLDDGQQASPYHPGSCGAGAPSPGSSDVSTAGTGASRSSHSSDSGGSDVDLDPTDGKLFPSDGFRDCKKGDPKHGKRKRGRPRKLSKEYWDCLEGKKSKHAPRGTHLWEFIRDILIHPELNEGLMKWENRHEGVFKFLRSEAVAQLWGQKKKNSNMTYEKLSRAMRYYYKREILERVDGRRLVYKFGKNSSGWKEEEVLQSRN
Conditions: protein: recombinant; tags: N-terminal GST; dsDNA, one strand shown. Put shortly:
as §1

The target in the next test is CRX (Homo sapiens, UniProt O43186 1-299). Particulars: protein: recombinant; tags: N-terminal GST; dsDNA, one strand shown. Put shortly:
as §1

The next test has as its target ETV1 (Homo sapiens, UniProt P50549 1-477). Conditions: protein: recombinant; tags: N-terminal GST; dsDNA, one strand shown. Put shortly: as §1
A further test has as its target T6, ERF (Homo sapiens, UniProt P50548 1-548).
T6 sequence: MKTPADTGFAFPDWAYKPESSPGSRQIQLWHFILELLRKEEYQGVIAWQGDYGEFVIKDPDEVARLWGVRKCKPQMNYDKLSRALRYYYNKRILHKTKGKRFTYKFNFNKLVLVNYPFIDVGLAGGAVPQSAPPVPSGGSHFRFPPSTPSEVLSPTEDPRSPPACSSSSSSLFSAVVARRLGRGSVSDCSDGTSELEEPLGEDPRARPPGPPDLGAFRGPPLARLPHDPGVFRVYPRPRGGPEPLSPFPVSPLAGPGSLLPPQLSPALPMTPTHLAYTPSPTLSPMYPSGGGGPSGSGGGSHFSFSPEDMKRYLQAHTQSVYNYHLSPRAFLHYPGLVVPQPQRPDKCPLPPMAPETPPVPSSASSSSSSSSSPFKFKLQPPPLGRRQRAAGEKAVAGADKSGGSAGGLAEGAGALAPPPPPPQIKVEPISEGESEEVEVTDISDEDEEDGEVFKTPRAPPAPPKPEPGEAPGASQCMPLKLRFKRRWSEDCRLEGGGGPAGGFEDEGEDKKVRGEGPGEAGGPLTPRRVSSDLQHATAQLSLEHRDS
Particulars: protein: recombinant; tags: N-terminal GST; dsDNA, one strand shown. Put shortly: as §1

For the next test, the target named is T7, ETV3L (Homo sapiens, UniProt Q6ZN32 1-361).
T7 sequence: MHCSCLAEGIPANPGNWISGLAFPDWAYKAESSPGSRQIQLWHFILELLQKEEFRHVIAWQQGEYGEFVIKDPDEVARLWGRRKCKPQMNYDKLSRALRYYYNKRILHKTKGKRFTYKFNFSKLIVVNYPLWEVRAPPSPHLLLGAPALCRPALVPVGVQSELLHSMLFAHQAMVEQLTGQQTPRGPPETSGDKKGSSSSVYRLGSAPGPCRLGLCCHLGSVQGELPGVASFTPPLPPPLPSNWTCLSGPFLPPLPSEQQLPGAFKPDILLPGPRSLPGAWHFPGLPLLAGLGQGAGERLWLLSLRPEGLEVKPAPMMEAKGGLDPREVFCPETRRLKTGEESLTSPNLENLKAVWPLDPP
Particulars: protein: recombinant; tags: N-terminal GST; dsDNA, one strand shown. Put shortly:
as §1

Another test deals with T8, ETS2 (Homo sapiens, UniProt P15036 1-469).
T8 sequence: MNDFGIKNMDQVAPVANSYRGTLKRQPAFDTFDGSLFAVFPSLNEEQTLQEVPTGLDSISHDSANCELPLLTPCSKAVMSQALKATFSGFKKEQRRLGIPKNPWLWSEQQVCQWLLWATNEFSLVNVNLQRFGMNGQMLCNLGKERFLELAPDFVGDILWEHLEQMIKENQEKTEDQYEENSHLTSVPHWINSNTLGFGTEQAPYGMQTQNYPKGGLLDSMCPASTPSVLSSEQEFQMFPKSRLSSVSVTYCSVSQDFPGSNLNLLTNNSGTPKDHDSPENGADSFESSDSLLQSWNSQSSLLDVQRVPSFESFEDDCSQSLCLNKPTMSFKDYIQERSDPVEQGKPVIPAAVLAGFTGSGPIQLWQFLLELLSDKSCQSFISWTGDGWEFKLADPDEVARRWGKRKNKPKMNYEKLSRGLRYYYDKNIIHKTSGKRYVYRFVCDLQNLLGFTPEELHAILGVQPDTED
Conditions: protein: recombinant; tags: N-terminal GST; dsDNA, one strand shown. Put shortly: as §1

The target in another test is T9, SPDEF (Homo sapiens, UniProt O95238 1-335).
T9 sequence: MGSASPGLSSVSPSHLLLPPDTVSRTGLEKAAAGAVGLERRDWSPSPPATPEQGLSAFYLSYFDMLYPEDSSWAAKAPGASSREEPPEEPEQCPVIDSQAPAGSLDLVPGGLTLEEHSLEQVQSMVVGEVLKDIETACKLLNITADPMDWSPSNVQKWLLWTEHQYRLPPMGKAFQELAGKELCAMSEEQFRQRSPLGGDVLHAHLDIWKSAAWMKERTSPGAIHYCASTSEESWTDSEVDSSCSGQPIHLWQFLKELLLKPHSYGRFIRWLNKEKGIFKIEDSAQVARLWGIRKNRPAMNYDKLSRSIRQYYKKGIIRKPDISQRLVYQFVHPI
Conditions: protein: recombinant; tags: N-terminal GST; dsDNA, one strand shown. Put shortly: as §1

The target of a further test is T10, ETV7 (Homo sapiens, UniProt Q9Y603 1-341).
T10 sequence: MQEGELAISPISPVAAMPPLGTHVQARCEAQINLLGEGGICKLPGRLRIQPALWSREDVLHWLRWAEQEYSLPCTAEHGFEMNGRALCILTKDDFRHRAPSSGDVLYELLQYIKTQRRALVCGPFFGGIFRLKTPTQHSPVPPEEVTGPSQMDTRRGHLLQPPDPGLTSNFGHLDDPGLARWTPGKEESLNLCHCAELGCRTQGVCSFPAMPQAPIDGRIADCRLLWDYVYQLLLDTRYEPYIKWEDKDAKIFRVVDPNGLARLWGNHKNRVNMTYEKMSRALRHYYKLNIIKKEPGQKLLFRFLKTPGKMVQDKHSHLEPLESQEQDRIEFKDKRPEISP
Conditions: protein: recombinant; tags: N-terminal GST; dsDNA, one strand shown. Put shortly:
as §1

For the next test, the target named is T11, ELF5 (Homo sapiens, UniProt Q9UKW6-2 1-255).
T11 sequence: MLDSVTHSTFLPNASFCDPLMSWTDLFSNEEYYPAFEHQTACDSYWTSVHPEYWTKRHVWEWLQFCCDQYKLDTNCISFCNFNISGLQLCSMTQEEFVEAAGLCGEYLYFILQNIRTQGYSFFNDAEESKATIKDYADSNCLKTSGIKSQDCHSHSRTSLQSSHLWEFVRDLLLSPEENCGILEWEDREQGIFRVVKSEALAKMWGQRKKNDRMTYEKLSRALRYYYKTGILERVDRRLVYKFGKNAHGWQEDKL
Particulars: protein: recombinant; tags: N-terminal GST; dsDNA, one strand shown. Put shortly: as §1

The target in a further test is T12, ETV3 (Homo sapiens, UniProt P41162-2 1-143).
T12 sequence: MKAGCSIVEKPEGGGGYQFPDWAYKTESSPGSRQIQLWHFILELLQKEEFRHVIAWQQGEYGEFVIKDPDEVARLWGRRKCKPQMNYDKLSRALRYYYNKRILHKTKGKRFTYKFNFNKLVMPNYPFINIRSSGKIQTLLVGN
Conditions: protein: recombinant; tags: N-terminal GST; dsDNA, one strand shown. Put shortly: as §1

A further test deals with ETV6 (Homo sapiens, UniProt P41212 1-452). Conditions: protein: recombinant; tags: N-terminal GST; dsDNA, one strand shown. Put shortly: as §1
Sequence of ETV6 (P41212 whole entry): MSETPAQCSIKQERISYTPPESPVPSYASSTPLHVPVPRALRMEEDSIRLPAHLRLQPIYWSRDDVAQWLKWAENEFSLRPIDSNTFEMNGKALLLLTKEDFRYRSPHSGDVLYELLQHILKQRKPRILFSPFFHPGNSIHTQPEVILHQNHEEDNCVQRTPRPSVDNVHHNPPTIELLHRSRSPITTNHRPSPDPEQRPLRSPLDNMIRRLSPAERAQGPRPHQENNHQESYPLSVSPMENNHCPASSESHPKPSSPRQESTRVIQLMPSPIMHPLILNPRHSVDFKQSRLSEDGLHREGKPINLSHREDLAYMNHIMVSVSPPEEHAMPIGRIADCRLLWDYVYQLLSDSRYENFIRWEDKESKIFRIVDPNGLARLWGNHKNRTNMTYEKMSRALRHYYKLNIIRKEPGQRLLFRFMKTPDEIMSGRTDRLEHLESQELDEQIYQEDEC

Sequence of ELF4 (Q99607 whole entry): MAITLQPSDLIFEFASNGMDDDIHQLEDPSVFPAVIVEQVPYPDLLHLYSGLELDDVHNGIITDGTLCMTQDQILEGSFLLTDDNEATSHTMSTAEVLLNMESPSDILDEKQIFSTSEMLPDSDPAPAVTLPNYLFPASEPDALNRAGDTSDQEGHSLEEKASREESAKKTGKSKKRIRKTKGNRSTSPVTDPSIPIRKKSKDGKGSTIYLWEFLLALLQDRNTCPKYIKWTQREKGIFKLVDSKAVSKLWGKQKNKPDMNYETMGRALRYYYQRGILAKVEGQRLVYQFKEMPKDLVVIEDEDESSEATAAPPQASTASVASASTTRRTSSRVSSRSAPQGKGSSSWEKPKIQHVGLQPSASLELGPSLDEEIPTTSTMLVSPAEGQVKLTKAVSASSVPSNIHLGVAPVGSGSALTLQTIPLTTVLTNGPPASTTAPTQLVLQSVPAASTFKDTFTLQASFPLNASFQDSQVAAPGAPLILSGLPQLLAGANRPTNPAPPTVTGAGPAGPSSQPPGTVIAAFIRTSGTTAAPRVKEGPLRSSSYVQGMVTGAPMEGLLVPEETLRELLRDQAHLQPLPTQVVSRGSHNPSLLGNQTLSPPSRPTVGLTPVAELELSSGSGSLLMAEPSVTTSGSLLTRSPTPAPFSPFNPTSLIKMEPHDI
Sequence of ETV5 (P41161 whole entry): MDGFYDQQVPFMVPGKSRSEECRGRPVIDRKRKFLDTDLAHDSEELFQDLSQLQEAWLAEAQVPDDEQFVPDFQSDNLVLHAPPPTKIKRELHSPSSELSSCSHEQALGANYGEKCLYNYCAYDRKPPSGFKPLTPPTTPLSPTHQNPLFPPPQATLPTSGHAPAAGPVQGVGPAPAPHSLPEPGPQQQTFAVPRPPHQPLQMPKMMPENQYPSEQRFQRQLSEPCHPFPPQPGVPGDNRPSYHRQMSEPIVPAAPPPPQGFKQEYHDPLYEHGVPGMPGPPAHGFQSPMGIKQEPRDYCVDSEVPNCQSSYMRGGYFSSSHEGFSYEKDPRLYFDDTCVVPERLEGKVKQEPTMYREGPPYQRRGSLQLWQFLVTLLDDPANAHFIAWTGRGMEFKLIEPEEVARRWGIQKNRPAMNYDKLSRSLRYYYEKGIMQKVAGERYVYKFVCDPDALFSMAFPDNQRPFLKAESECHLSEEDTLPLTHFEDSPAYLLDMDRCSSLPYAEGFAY
Sequence of ETV1 (P50549 whole entry): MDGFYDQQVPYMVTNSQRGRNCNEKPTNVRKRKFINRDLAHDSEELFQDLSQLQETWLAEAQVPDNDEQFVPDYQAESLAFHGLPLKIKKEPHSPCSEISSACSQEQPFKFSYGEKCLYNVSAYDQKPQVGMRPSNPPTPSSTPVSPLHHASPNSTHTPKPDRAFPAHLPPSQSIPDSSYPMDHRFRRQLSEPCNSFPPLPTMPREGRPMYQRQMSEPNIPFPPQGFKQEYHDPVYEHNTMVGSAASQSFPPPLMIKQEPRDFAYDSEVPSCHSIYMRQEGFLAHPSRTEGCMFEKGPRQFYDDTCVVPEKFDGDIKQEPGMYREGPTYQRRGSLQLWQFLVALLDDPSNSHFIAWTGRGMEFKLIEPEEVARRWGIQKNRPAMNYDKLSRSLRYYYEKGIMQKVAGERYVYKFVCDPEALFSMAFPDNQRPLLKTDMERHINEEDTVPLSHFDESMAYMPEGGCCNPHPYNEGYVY
Sequence of CRX (O43186 whole entry): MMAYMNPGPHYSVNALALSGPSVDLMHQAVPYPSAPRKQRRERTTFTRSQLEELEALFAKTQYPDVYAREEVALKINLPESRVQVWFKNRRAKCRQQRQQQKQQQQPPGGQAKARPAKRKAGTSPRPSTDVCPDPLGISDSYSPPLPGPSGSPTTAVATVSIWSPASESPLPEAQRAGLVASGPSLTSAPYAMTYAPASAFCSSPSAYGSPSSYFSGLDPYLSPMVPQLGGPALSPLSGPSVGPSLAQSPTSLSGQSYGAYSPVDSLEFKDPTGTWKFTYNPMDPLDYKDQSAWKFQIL

With GCTCCG, the binding signal with FEV was 1.42 fold enrichment (6-mer frequency, TF over GST control); with ETV5, 1.33 fold enrichment (6-mer frequency, TF over GST control); with HSF1, 1.2 fold enrichment (6-mer frequency, TF over GST control); with SPIC, 1.54 fold enrichment (6-mer frequency, TF over GST control); in the test with ELF4, 1.39 fold enrichment (6-mer frequency, TF over GST control); in the test with ELK4, 1.33 fold enrichment (6-mer frequency, TF over GST control). For the same sequence, the binding signal with ETV2 is 1.32 fold enrichment (6-mer frequency, TF over GST control); with ELF3, 1.32 fold enrichment (6-mer frequency, TF over GST control); with CRX it was 1.07 fold enrichment (6-mer frequency, TF over GST control); in the test with ETV1, 1.27 fold enrichment (6-mer frequency, TF over GST control); with ERF it was 1.26 fold enrichment (6-mer frequency, TF over GST control); with ETV3L it was 1.33 fold enrichment (6-mer frequency, TF over GST control). For the same sequence, the binding signal with ETS2 is 1.33 fold enrichment (6-mer frequency, TF over GST control); in the test with SPDEF, 1.34 fold enrichment (6-mer frequency, TF over GST control); in the test with ETV7, 1.27 fold enrichment (6-mer frequency, TF over GST control); in the test with ELF5 it was 1.25 fold enrichment (6-mer frequency, TF over GST control); in the test with ETV3, 1.2 fold enrichment (6-mer frequency, TF over GST control); with ETV6, 1.19 fold enrichment (6-mer frequency, TF over GST control).

(Values after PMC7862700, “An all-to-all approach to the identification of sequence-specific readers for epigenetic DNA modifications on cytosine”.)
